The values below come from ChEMBL document CHEMBL3988442, “University of Dundee, Small-Polar-MMV Screening Library” (2021).

For some assays here: Potency and affinity values are given separately.

Common to all, as to parameters: scale not given: direction of the effect not stated beside the values
For test [1], the target named is Protein translocase subunit SecA (Escherichia coli (strain K12)) (UniProt P10408). The test is described as follows: Assay to Identify E. coli SecA ATPase Inhibitors. It is filed as functional. The conditions noted are these: 30 µM.
Test [2] has as its target T1, Ubiquitin-activating enzyme e1, putative (Leishmania donovani (strain BPK282A1)) (UniProt E9BSI1).
T1 sequence (whole entry): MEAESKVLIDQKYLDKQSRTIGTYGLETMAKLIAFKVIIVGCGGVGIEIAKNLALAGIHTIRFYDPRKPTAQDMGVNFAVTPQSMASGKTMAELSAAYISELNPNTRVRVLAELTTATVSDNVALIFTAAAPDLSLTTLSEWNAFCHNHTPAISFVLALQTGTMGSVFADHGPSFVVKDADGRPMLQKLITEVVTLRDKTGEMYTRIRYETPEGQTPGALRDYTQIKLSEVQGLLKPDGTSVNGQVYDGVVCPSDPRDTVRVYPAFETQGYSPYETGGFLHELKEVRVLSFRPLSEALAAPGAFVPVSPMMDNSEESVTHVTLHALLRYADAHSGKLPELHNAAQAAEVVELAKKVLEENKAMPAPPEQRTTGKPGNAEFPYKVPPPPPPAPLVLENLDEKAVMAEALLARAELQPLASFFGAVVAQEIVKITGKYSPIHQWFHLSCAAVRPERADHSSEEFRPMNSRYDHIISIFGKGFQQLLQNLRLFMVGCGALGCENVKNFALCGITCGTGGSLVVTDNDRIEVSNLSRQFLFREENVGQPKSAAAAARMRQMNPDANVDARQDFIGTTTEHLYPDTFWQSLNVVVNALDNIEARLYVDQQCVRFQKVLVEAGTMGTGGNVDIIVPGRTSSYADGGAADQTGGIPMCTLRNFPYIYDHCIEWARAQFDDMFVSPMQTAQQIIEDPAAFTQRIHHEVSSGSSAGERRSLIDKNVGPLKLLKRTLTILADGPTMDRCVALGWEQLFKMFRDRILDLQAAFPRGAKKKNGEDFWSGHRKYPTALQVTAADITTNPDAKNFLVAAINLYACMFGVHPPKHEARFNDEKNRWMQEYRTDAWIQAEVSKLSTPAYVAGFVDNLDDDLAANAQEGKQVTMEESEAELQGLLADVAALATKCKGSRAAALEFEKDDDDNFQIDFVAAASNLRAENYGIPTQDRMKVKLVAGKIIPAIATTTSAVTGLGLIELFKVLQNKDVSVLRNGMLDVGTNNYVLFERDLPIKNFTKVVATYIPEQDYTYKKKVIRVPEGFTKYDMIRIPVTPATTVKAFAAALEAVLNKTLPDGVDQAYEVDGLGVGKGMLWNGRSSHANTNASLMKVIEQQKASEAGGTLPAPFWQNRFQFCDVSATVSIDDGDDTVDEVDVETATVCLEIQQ
As to the kind of experiment: Leishmania donovani Ubiquitin Activating Enzyme (LdE1). It is filed as functional. The conditions noted are these: 30 µM.

The target of test [3] is AMP-activated protein kinase, AMPK (Homo sapiens) (UniProt P54646+O43741+P54619+Q9UGJ0+Q9Y478+Q13131+Q9UGI9). As to the kind of experiment: AMP-dependent Kinase enzyme assay. An in vitro enzyme assay that detects ADP turnover that is directly proportional to AMPK activity. This uses naive AMPK that is activated during the assay with MK-8722. It is filed as functional. The conditions noted are these: 30 µM.

For test [4], the target named is Sialic acid-binding Ig-like lectin 9 (Homo sapiens) (UniProt Q9Y336). The test is described as follows: Hs-Siglec9 ALPHAscreen SOP 20170721. The conditions noted are these: 10 µM. On the technique in general: Alpha assays give light when donor and acceptor beads are brought close together.
The subject of the next test is Trypanosoma cruzi. The test is described as follows: Trypanosoma cruzi phosphomannomutase and mannose-1-phosphate guanylyltransferase assay. It is filed as functional. The conditions noted are these: 10 µM.
Test [5] concerns the target T2, Arginase-2, mitochondrial (Homo sapiens) (UniProt P78540).
T2 sequence (whole entry): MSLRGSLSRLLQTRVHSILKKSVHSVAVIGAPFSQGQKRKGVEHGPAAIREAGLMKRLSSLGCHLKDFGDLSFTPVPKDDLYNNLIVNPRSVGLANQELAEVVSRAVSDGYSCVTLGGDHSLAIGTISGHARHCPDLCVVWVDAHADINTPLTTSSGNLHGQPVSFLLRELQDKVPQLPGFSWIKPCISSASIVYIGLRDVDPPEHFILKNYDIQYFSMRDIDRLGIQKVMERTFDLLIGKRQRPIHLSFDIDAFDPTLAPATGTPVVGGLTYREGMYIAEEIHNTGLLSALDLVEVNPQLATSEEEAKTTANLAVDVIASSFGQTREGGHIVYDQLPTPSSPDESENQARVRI
The test is described as follows: in vitro enzyme assay to detect the production of urea directly proportional to the activity of Arginase II. Note: in the data most compounds retested in dose-response had high values. It is filed as functional. The conditions noted are these: 33.3 µM.

Test [6] concerns the target T3, Proteasome subunit beta (Trypanosoma cruzi) (UniProt O96673).
T3 sequence (whole entry): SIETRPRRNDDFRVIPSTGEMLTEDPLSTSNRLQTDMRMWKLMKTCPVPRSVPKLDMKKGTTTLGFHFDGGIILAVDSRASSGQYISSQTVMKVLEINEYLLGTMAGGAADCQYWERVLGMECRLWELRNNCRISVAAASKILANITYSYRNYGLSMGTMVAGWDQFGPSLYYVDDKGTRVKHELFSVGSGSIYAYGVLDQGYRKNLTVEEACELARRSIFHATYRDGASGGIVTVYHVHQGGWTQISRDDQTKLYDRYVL
As to the kind of experiment: Trypanosoma cruzi proteasome chymotrypsin-like activity (TcProtChymo) assay. Note: in the data most compounds retested in dose-response had high values. It is filed as functional. The conditions noted are these: 9.37 µM.

For a further test, the species on record is Homo sapiens. As to the kind of experiment: To identify inhibition of the IFN signalling (Jak-Stat) pathway via expression of an eGFP reporter gene under the control of an IFN-stimulated response element (ISRE) containing MxA promoter. The conditions noted are these: 30 µM. It is filed as functional. (A reporter such as luciferase makes a cellular process visible.)

Test [7] deals with T4, Tyrosyl-tRNA synthetase, putative (Trypanosoma cruzi (strain CL Brener)) (UniProt Q4DSP6).
T4 sequence (whole entry): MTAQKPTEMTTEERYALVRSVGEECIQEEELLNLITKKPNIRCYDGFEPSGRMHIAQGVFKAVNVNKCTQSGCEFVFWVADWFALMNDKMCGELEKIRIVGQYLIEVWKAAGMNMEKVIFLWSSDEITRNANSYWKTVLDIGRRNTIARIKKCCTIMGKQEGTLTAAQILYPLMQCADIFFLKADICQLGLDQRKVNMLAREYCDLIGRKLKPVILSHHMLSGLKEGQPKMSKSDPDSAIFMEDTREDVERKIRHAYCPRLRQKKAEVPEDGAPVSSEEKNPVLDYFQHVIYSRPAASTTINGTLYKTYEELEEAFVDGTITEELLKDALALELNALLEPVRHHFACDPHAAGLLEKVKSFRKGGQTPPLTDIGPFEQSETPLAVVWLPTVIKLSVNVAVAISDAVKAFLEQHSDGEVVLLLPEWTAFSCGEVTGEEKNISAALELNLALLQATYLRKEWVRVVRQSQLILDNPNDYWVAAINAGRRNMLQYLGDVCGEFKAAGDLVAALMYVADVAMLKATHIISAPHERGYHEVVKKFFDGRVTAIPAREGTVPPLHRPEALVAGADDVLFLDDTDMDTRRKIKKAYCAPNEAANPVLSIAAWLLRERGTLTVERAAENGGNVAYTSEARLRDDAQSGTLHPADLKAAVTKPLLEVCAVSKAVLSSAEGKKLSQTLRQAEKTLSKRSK
The test is described as follows: Trypanosoma cruzi tyrosyl tRNA synthetase (TcYRS) _High Tyrosine SOP. Note: in the data most compounds retested in dose-response had high values. It is filed as functional. The conditions noted are these: 30 µM.

Test [8] concerns the target T4, Tyrosyl-tRNA synthetase, putative (Trypanosoma cruzi (strain CL Brener)). The test is described as follows: Trypanosoma cruzi tyrosyl tRNA synthetase (TcYRS) SOP. It is filed as functional. The conditions noted are these: 30 µM.
Test [9] deals with Chromo domain-containing protein 1 (Saccharomyces cerevisiae (strain ATCC 204508 / S288c) (Baker's yeast)) (UniProt P32657). The test is described as follows: ScCHD-1 Enzyme Inhibition Assay. Note: in the data most compounds retested in dose-response had high values. It is filed as functional. The conditions noted are these: 30 µM.
Chromo domain-containing protein 1 (Saccharomyces cerevisiae (strain ATCC 204508 / S288c) (Baker's yeast)), sequence (P32657 whole entry, the tested form may be a part): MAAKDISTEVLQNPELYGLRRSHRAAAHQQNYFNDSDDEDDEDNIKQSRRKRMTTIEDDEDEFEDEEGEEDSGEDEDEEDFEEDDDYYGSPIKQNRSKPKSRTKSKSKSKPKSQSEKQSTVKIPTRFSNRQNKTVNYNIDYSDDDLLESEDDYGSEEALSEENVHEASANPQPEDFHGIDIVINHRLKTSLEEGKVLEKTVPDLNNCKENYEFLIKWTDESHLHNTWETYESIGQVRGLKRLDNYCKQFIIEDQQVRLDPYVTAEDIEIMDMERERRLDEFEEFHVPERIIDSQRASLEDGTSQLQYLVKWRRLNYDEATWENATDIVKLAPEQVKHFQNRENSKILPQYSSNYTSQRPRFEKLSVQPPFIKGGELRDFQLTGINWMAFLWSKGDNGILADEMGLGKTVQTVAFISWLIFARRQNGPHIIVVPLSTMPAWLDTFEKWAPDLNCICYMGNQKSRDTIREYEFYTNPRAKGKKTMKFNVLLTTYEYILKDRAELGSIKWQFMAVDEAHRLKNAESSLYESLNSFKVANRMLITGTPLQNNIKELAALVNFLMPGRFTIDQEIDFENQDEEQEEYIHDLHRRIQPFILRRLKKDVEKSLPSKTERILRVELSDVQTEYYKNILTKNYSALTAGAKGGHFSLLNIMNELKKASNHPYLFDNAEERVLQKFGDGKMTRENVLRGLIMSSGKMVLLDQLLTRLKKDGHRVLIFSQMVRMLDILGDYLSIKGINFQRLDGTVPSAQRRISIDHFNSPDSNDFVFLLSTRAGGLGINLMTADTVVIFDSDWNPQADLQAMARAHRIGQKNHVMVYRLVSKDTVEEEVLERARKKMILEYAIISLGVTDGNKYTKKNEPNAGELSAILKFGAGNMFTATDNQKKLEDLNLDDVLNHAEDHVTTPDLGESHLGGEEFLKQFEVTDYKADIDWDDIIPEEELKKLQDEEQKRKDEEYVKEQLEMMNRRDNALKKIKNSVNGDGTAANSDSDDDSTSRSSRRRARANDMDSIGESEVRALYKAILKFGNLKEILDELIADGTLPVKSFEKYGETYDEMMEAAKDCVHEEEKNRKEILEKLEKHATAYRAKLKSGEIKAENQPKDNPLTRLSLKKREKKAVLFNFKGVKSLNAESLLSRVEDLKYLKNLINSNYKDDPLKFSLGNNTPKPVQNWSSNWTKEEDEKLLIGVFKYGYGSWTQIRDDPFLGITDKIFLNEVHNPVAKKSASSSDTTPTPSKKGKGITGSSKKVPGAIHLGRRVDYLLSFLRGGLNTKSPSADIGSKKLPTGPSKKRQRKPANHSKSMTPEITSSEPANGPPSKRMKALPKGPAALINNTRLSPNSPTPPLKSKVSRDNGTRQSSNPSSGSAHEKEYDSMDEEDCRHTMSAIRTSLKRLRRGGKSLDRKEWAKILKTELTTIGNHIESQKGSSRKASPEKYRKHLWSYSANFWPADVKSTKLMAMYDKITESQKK

Protein translocase subunit SecA (Escherichia coli (strain K12)), sequence (P10408 whole entry): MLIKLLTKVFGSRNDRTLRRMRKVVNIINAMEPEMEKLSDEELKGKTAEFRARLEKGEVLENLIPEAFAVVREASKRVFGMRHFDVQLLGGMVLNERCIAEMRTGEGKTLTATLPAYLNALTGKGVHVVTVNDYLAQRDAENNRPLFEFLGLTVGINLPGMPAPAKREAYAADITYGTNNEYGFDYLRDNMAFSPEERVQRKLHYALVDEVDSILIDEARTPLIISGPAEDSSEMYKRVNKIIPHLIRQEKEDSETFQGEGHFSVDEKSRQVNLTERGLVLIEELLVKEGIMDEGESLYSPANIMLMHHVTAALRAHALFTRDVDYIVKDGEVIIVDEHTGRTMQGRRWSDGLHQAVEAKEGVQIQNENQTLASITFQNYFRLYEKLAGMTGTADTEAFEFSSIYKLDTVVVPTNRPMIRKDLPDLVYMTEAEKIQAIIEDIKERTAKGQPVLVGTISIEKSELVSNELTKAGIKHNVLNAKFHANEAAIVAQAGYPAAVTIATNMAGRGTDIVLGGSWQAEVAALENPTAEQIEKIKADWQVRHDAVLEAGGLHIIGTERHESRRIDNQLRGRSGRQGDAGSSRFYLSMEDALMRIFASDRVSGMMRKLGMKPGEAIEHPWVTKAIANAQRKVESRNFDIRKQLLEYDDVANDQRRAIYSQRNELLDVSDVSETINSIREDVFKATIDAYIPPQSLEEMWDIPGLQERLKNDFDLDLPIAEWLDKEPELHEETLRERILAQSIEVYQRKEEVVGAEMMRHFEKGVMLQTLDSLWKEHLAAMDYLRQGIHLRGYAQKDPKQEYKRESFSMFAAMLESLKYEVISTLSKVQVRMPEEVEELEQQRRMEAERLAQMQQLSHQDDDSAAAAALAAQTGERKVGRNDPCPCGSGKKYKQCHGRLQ
Sialic acid-binding Ig-like lectin 9 (Homo sapiens), sequence (Q9Y336 whole entry): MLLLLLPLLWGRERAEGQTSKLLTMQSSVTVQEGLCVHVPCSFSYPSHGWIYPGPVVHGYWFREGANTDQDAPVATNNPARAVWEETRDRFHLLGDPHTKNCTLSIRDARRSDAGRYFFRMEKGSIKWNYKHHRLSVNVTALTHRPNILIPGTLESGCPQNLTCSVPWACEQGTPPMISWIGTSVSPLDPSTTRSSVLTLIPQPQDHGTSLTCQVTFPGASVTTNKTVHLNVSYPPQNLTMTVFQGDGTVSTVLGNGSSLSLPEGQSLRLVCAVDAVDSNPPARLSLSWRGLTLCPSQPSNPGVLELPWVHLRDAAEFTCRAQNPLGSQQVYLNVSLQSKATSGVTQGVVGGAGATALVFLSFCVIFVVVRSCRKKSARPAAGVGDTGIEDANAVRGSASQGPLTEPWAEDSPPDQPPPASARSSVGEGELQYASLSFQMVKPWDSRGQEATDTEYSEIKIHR

In the case of `OC1(CN2CCCC2)CCCN(Cc2ccc(F)cc2Cl)C1` (stereo not given), the Percent Effect in test [1] was -2.56%; in test [2] it was 0%; in [3], -4.18%; in [4] it was -3.78%; in the test with Trypanosoma cruzi, -7.5%; in test [5] it was 3.12%. Besides, the Percent Effect is 12% in [6]; 5.3% in the test filed under Homo sapiens; 3.83% in [7]; 11.1% in [8]; -3.94% in test [9].

As to `CCc1ncc(C(=O)N2CCCCC2Cn2cccn2)s1` (stereo not given), the Percent Effect in test [1] was -0.823%; in test [2] it was 0%; in [3], 2.6%; in test [4], -4.33%; in the test with Trypanosoma cruzi, -3.44%; in [5], 1.66%. Further, the Percent Effect in test [6] was -4.13%; in the test listed under Homo sapiens, 7.71%; in [7], 2.97%; in test [8], -23.2%; in [9], 10.1%.

On to `Cc1nn(CC(=O)N2CCCCC2Cn2cccn2)c(C)c1Cl` (stereo not given), for which the Percent Effect is -2.25% in test [1]; 2.7% in test [2]; 0.616% in test [3]; -1.03% in [4]; -4.3% with Trypanosoma cruzi; 2.92% in [5]. The Percent Effect in [6] is 14.4%; in the test filed under Homo sapiens, 7.18%; in test [7], 1.98%; in test [8], 13.4%; in test [9], -2.37%.

On to `NC(=O)C1(Cc2ccccc2-c2ccccc2)CCCN(CC2CC2)C1` (stereo not given), for which the Percent Effect in [1] is -0.127%; in [2], 0%; in [3], 8.02%; in test [4], 1.63%; in the test on Trypanosoma cruzi, 3.15%; in test [5] it was 0.233%. Moreover, the Percent Effect in test [6] is 5.2%; in the test filed under Homo sapiens, -4.55%; in [7] it was 2.13%; in test [8], 3.85%; in test [9], -2.97%.

`CN(C)C(=O)CC1CC2(CCN(CC3CC3)CC2)c2cc(F)ccc21` (stereo not given): the Percent Effect in test [1] was -6.7%; in [2], 5.41%; in test [3], -8.18%; in test [4], -5.86%; in the test with Trypanosoma cruzi, -2.44%; in test [5], -4.14%. The Percent Effect is 3.14% in test [6]; 5.88% in the test filed under Homo sapiens; -5.41% in [7]; -2.56% in test [8]; 5.46% in [9].

As for `Cc1ccc(C(=O)N2CCSCC2)cc1NC(=O)NCCO`, the Percent Effect is -5.08% in test [1]; 2.74% in test [2]; 6.7% in test [3]; 18.5% in test [4]; 1.39% in the test on Trypanosoma cruzi; -1.2% in test [5]. For the same molecule, the Percent Effect in test [6] is 9.68%; in the test filed under Homo sapiens, 15.2%; in test [7], 6.25%; in test [8], 11.1%; in test [9] it was -3.9%.

For the molecule `O=C(c1ccco1)N1CCCC(c2cc(C(F)F)n3ncnc3n2)C1` (stereo not given), the Percent Effect in test [1] was -1.42%; in test [2] it was 4.05%; in test [3], 9.33%; in [4], 28.2%; in the test on Trypanosoma cruzi, -8.5%; in [5], 3.02%. Further, the Percent Effect turned out to be 3.9% in [6]; 7.52% in the test filed under Homo sapiens; 0% in test [7]; 3.9% in [8]; 3.66% in [9].

Regarding `CN(C)C(=O)NC1COC2(CCN(Cc3nccn3C)CC2)C1` (stereo not given), the Percent Effect in test [1] was 0.893%; in test [2], 5.2%; in [3], -3.63%; in test [4] it was 0.435%; in the test on Trypanosoma cruzi it was -7.2%; in [5] it was 5.81%. Also, the Percent Effect in [6] was 11.3%; in the test listed under Homo sapiens, -0.051%; in test [7], 5.29%; in test [8], 6.41%; in test [9], 0.228%.

For `CC(C)(C)N1CCCN(C(=O)c2csc(S(N)(=O)=O)c2)CC1`, the Percent Effect was -8.14% in [1]; 0% in [2]; 1.87% in test [3]; -9.76% in [4]; -5.57% in the test on Trypanosoma cruzi; -2.73% in test [5]. Besides, the Percent Effect was -0.258% in test [6]; -7.17% in the test filed under Homo sapiens; -3.23% in test [7]; -6.17% in [8]; -1.28% in test [9].

As to `CC[C@@]1(O)CCN(C(=O)c2ccsc2)C[C@H]1O`, the Percent Effect in test [1] is -3.94%; in test [2], 4.17%; in test [3], -1.21%; in test [4] it was -6.46%; with Trypanosoma cruzi, -2.82%; in test [5], 3.09%. Further, the Percent Effect in test [6] was 12.3%; in the test listed under Homo sapiens it was -3.4%; in test [7], 4.21%; in test [8], 5.13%; in test [9], 0.37%.
